In PubChem BioAssay AID1508600 (Functional Genomics Laboratory (NCATS/FGL), 2020):
Out of some 53,000 sequences screened, about 3,700 (7%) were called active.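 Rule for the calls: active = gene knockdowns whose robust z-score for IL-1 alpha signal is at least 2 or at most -2, so actives lie on both sides; inactive = the rest.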 The full list was thinned out, with actives kept by preference.

test: Components of the Cytosolic LPS Sensing Pathway: Gene Identification via Genome-wide siRNA Screen; settings: RAW264.7 macrophages, IL-1a HTRF, actives lie on both sides, screened at 100 nM (by protocol), cells primed 5 h with Pam3CSK4 first;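 note: robust z of the log signal after scaling to non-targeting control siRNA wells of the plate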
Outline: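 Read-out: IL-1a HTRF on supernatant, divided by plate negative-control median ×100, log-transformed and converted to robust z-score. Cells were RAW264.7 given 100 nM siRNA, Pam3CSK4-primed 5 hours, then LipidA-transfected 24 hour.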

Sequence	z-score
GGAGAAGAAGAAAAAGUCATT against BC005537	-0.495 (inactive)
GGACUCAUUGACUUCAUCATT against Atg12	-1.8 (inactive)
GGAGGAUAAGGAUACAGUATT against Cspg5	2.27 (active)
GGAUGCUGUAACACUUUAUTT against Bcl6	3.31 (active)
GGGCAAGAGAGUAGAACUGTT against Ambra1	0.383 (inactive)
GCUGGUGAUGACGUGUAUCTT against Slc32a1	0.357 (inactive)
GGACUAUGCCAAUGUCAGATT against Zfp763	0.0585 (inactive)
CCUAUGGUGCUCUUAUAAATT against Dpp6	-0.178 (inactive)
CCAUUCUUAUUGUUGAGAATT against Nek9	-0.793 (inactive)
CCCAUUACGCAAAUUGUUCTT against Rin3	-2.31 (active)
GGUACUAAAUAAAAGACCGTT against Dsc2	1.15 (inactive)
CCAUUCAGUCGAUUACAUUTT against Chd9	0.204 (inactive)
UGCAUGGACUUACGAAAGATT against Tas2r115	0.454 (inactive)
GGACAAAAGGCUGAGCAUCTT against Flt1	-0.235 (inactive)
GGCAUCUCCCACAUUAGAGTT against Sell	0.949 (inactive)
GCAGGAUUCAAAGAUCUAATT against Kbtbd8	-0.587 (inactive)
GCUCCUCCAGAUACAUGCUTT against Tbrg1	-0.741 (inactive)
GGUUGUGGACACAUCCAAATT against Aacs	2.08 (active)
GGAAAAGUGACGGUAUCUATT against Rpsa	-2.04 (active)
GGUAUUUAAGUGAUACAUCTT against Ddost	-0.321 (inactive)
GGGUAAUACUCUUUGGUGCTT against Olfr594	0.34 (inactive)
GGGCCAUGGAUAAGAAAAATT against Psmc5	-2.61 (active)
CCACAUCCUGACUACUACATT against Sumo2	-1.14 (inactive)
GGCUCAUGUAAGAUAAUUATT against Kcns3	-1.03 (inactive)
GGAGAACACCAAAAAGGGCTT against Uncx	-1.26 (inactive)
GGUUUGUUUGUUUUUUGGUTT against Ajuba	2.96 (active)
GGUUAAACUUGGUGAAUUATT against Kcnj16	0.901 (inactive)
CGACCAGAAGUGGUAUGUCTT against Adra2a	-1.03 (inactive)
GGCGAAUGAAGGUUUCUGGTT against Pex11b	-0.581 (inactive)
CGAAGGUCAAACAGUUUGATT against Stxbp6	-0.558 (inactive)
